Test results taken from PubChem BioAssay (NCI).
“And” between values parts separate entries of the source, which are not always exact repeats. Equal values may be shown once. This is part of a sample that, as a whole, favours compounds with a hit. Of some 79,000 tested, about 15% had one in any assay. The source made the active and inactive calls. No stated cut-off is given here; in the data, active means growth inhibition above about 70%; inactive means the rest.

Experiments:
[1] = NCI Yeast Anticancer Drug Screen. Data for the rad50 strain (AID 155);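 further: 0% = growth of vehicle-only cultures of the same strain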; settings: S. cerevisiae rad50 strain growth inhibition, stronger effect = higher value
How it was run: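 Cells are treated with compound, grown, and their growth is then scored against vehicle-only cultures of the same repair-deficient yeast strain.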

[2] = NCI Yeast Anticancer Drug Screen. Data for the sgs1 mgt1 strain (AID 161);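 further: 0% = growth of cultures given vehicle only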; settings: S. cerevisiae sgs1 mgt1 strain, stronger effect = higher value
How it was run: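 Read-out: growth inhibition vs vehicle controls. Cells: mutant yeast strain deficient in DNA damage repair.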

[3] = NCI Yeast Anticancer Drug Screen. Data for the cln2 rad14 strain (AID 165);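 further: 0% = growth equal to vehicle treated cultures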; settings: S. cerevisiae cln2 rad14 strain, stronger effect = higher value
How it was run: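 The screen exposed genetically defined yeast (cln2 rad14) to test compounds and scored growth inhibition relative to vehicle-treated controls.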

[4] = NCI Yeast Anticancer Drug Screen. Data for the bub3 strain (AID 167); settings: S. cerevisiae bub3 mutant strain, stronger effect = higher value
How it was run: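 Part of a panel of yeast mutants defective in DNA damage repair or cell cycle regulation. Each strain is grown with compound, and inhibition is calculated relative to solvent-treated cultures.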

[5] = NCI Yeast Anticancer Drug Screen. Data for the mlh1 rad18 strain (AID 175); settings: S. cerevisiae mlh1 rad18 strain growth inhibition, stronger effect = higher value
How it was run: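 Compound-treated yeast growth, normalised to vehicle controls. Strain bears defined DNA repair mutations.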

[6] = NCI Yeast Anticancer Drug Screen. Data for the mec2-1 strain (AID 157); settings: S. cerevisiae mec2-1 strain, stronger effect = higher value
How it was run: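 Cells of the genetically defined mec2-1 yeast strain are incubated with test compound. Inhibition of growth is calculated against vehicle-treated controls.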

[7] = at 5.0 µM (retest, dose inferred, filed as 0.5)
[8] = at 50.0 µM (retest, dose inferred, filed as 5.0)

Measured: growth inhibition

CCCCCCN(CCCCCC)CCCCCC
inactive: [1]; [7] 3% | [1]; [8] -4% | [1]; at 50.0 µM 28.6% | [2]; [7] 0% | [2]; [8] -2% | [2]; at 50.0 µM 9.75% | [3]; [7] -37% | [3]; [8] -6% | [3]; at 50.0 µM 3.55% | [4]; [7] 10% | [4]; [8] 12% | [4]; at 50.0 µM 7.8% | [5]; [7] -3% | [5]; [8] 3% | [5]; at 50.0 µM 35.8%

CC(O)c1cc(-c2ccc(Cl)cc2)nc2ccccc12 (stereo unspecified)
inactive: [1]; [7] 12% | [6]; [7] 4% | [3]; [7] 14% | [4]; [7] 1% | [5]; [7] -1%
active: [1]; [8] 97% | [1]; at 50.0 µM 97.8% | [6]; [8] 98% | [6]; at 50.0 µM 97.2% | [3]; [8] 98% | [3]; at 50.0 µM 97.2% | [4]; [8] 98% | [4]; at 50.0 µM 97.8% | [5]; [8] 97% | [5]; at 50.0 µM 96.5%

CCOc1ccc(/C=C\c2ccnc3ccccc23)cc1OCC
active: [6]; [8] 99% | [6]; at 50.0 µM 97% | [2]; [8] 99% | [3]; [8] 99% | [3]; at 50.0 µM 98.2% | [4]; [8] 99% | [4]; at 50.0 µM 97.3% | [5]; [8] 98% | [5]; at 50.0 µM 96.3%
inactive: [6]; [7] -1% | [2]; [7] 1% | [2]; at 50.0 µM 50.9% | [3]; [7] -3% | [4]; [7] 5% | [5]; [7] -13%

NC(CC(=O)O)c1ccccc1 (stereo unspecified)
inactive: [1]; at 50.0 µM 6.2% and -0.2% and -0.5% | [6]; at 50.0 µM 8.8% and -3.45% and -4.3% | [2]; at 50.0 µM -5.95% and 2.35% and -0.05% | [3]; at 50.0 µM 14.2% and -33.1% and -4.9% | [4]; at 50.0 µM -12.7% and -10.4% and -18.2% | [5]; at 50.0 µM -8.9% and 9.75% and -24.9%

O=[N+]([O-])c1cc(C(F)(F)F)ccc1SSc1ccc(C(F)(F)F)cc1[N+](=O)[O-]
active: [6]; [8] 88% | [2]; [8] 93% | [4]; [8] 92% | [5]; [8] 88%
inactive: [6]; [7] 39% | [6]; at 50.0 µM 50% | [2]; [7] 42% | [2]; at 50.0 µM 68.5% | [3]; [7] 42% | [3]; [8] 64% | [3]; at 50.0 µM 54.7% | [4]; [7] 42% | [4]; at 50.0 µM 66.7% | [5]; [7] 59% | [5]; at 50.0 µM 58.4%

CCCCC(=O)c1nc(N(CC2CCCCC2)C(=O)NC)sc1N
inactive: [6]; [7] -4% | [6]; [8] 35% | [6]; at 50.0 µM -13.4% | [2]; [7] -1% | [2]; [8] 57% | [2]; at 50.0 µM 7.75% | [3]; [7] -1% | [3]; [8] 7% | [3]; at 50.0 µM 44.2% | [4]; [7] -3% | [4]; [8] 33% | [4]; at 50.0 µM 6.3% | [5]; [7] -3% | [5]; [8] 12% | [5]; at 50.0 µM 16.8%

Cc1ccc(-c2c(C#N)c(-c3ccc(Cl)cc3)c(C#N)c(=O)n2NS(=O)(=O)c2ccccc2)cc1
inactive: [6]; [7] 34% | [6]; [8] 59% | [2]; [7] 28% | [2]; [8] 58% | [2]; at 50.0 µM 69% | [3]; [7] 53% | [3]; [8] 60% | [3]; at 50.0 µM 63.6% | [4]; [7] 52% | [4]; [8] 64% | [5]; [7] 31% | [5]; [8] 49%
active: [6]; at 50.0 µM 71% | [4]; at 50.0 µM 71% | [5]; at 50.0 µM 74.3%

O=C(CC(O)(C(F)(F)Cl)C(F)(F)Cl)CC(O)(C(F)(F)Cl)C(F)(F)Cl
active: [1]; [7] 94% | [1]; [8] 100% | [1]; at 50.0 µM 99.1% | [2]; [7] 93% | [2]; [8] 99% | [2]; at 50.0 µM 99.5% | [3]; [7] 95% | [3]; [8] 99% | [3]; at 50.0 µM 99.3% | [4]; [7] 91% | [4]; [8] 100% | [4]; at 50.0 µM 99.6% | [5]; [7] 97% | [5]; [8] 100% | [5]; at 50.0 µM 99.2%

O=C(O)C(c1ccccc1)c1ccc(-c2ccccc2)cc1 (stereo unspecified)
inactive: [1]; [7] 3% | [2]; [7] 5% | [3]; [7] -7% | [4]; [7] 1% | [4]; [8] 49% | [5]; [7] 0%
active: [1]; [8] 82% | [1]; at 50.0 µM 96.7% | [2]; [8] 80% | [2]; at 50.0 µM 97.8% | [3]; [8] 80% | [3]; at 50.0 µM 97% | [4]; at 50.0 µM 79% | [5]; [8] 80% | [5]; at 50.0 µM 91.2%

NCCNC[Si](c1ccccc1)(c1ccccc1)c1ccccc1
active: [6]; [8] 92% | [2]; [8] 84% | [3]; [8] 96% | [4]; [8] 94% | [5]; [8] 87%
inactive: [6]; [7] -3% | [6]; at 50.0 µM -21.4% | [2]; [7] -10% | [2]; at 50.0 µM 8.2% | [3]; [7] -4% | [3]; at 50.0 µM 5.3% | [4]; [7] -10% | [4]; at 50.0 µM 17.6% | [5]; [7] -12% | [5]; at 50.0 µM 11.4%

Cc1ccc(NC(=S)SCc2ccc(Cl)cc2)cc1C
inactive: [1]; [7] 12% | [2]; [7] 1% | [3]; [7] -4% | [3]; [8] 34% | [4]; [7] 18% | [4]; [8] 68% | [5]; [7] 1%
active: [1]; [8] 94% | [1]; at 50.0 µM 94.9% | [2]; [8] 94% | [2]; at 50.0 µM 98% | [3]; at 50.0 µM 86.8% | [4]; at 50.0 µM 97.5% | [5]; [8] 82% | [5]; at 50.0 µM 98.6%

CN(C)S(=O)(=O)c1cc(Cl)ccc1NN
active: [4]; at 50.0 µM 78.4%
inactive: [6]; [7] -44% | [6]; [8] -41% | [6]; at 50.0 µM 36.9% | [2]; [7] -56% | [2]; [8] -21% | [2]; at 50.0 µM 44% | [3]; [7] -41% | [3]; [8] -22% | [3]; at 50.0 µM 19.2% | [4]; [7] -71% | [4]; [8] -14% | [5]; [7] -119% | [5]; [8] -32% | [5]; at 50.0 µM 48.6%
